Most compounds without a hit are left out; they make up all but 0.9% or so of the library.
PfHsp40 rescue: rescue of yeast from PfHsp40 toxicity, primary screen, S. cerevisiae, ATP luminescence; S. cerevisiae expressing PfHsp40, growth rescue; growth rescue, % at 12.5 µM; 0.68% of 340,000 active; in the data active means growth rescue above about 28%, passing the limit was not always enough; inconclusive means no clear call, values can overlap the other calls;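 further: yeast W303a lacking pdr1 and pdr3 grown in galactose medium; growth measured after three days at 30 °C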
Sa ugtP lethal: growth inhibition of ugtP-null S. aureus, primary screen, RN4220 ugtP deletion, OD600. growth inhibition, % (test concentration not listed). 0.54% of 330,000 active. 16 h. AID 1259309, 2017; in the data active means growth inhibition above about 68%;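 further: plate controls were untreated wells for no effect and antibiotic for full effect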
Mtb betalactam: beta-lactam sensitization of Mtb H37Rv, H37Rv; M. tuberculosis H37Rv growth with meropenem, percent inhibition; inhibition, % at 25 µM; 0.27% of 330,000 active; call rule not given here;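 further: growth measured after seven days incubation then overnight dye step; 0% = bacteria only wells and 100% = bacteria with antibiotic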
BioA inh: M. tuberculosis BioA enzyme inhibitors, primary screen, biochemical, plate reader, single point, HTS; 7,8-diaminopelargonic acid synthase BioA (Mycobacterium tuberculosis); purified M. tuberculosis BioA enzyme; inhibition, % at 9.99 µM; 0.096% of 360,000 active; in the data active means inhibition above about 40%; inconclusive means no clear call, values can overlap the other calls
RN4220 kill: growth inhibition of S. aureus RN4220, primary screen, OD600; 16 h; inhibition, % (test concentration not listed); 0.33% of 330,000 active; in the data active means inhibition above about 85%;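 further: plate controls were untreated cells for no effect and reference antibiotic for full effect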
Numbers without * were called inactive; u = inconclusive; x = not tested or not shown.

SMILES	PfHsp40 rescue	Sa ugtP lethal	Mtb betalactam	BioA inh	RN4220 kill
Cc1ccc2cc(CN(Cc3ccco3)C(=O)c3cccs3)c(=O)[nH]c2c1	42.2*	-2.0	-2.1	1.8	-0.1
CC(Oc1ccc(Cl)cc1Cl)C(=O)NC(=S)N1CCc2ccccc21 (stereo not given)	0.4	98.4*	88.0	-0.2	99.0*
CNc1cc(CSC)nc(SCc2ccc(Cl)cc2Cl)n1	307.9*	50.3	3.4	x	-14.1
CC1c2cccc(O)c2C(O)=C2C(=O)C3(O)C(O)=C(C(N)=O)C(=O)C(N(C)C)C3C(O)C21 (stereo not given)	x	99.6*	x	x	97.5*
CCOc1ccc(N/N=C(/C#N)C(N)=O)cc1	362.6*	x	3.1	-0.2	x
Cc1nc(N)nc(N)c1/C=C/C(C)(C)c1ccc(Cl)cc1	151.0*	99.7*	x	x	99.0*
COc1ccc(-c2sc3ccccc3c2C#Cc2cncn2C)cc1	413.8*	97.1*	99.0	0.3	79.2
Cc1nn(-c2ccccc2)c(Cl)c1C=C(CC(=O)O)c1nc2ccccc2s1	x	-15.4	x	x	9.2
CC1=C[C@H]2OC(=O)[C@@H](C)[C@H]2C[C@@H]2[C@H]1C[C@@H](O)[C@@]2(C)O	39.2*	x	-2.6	-1.2	x
Nc1ccc2c(c1)C(=O)C(=O)c1ccccc1-2	-0.5	97.7*	100.2	x	98.5*
COc1ccc(-c2sc3cc4c(cc3c2C#CCO)OCO4)cc1	-1.4	-12.0	63.0	-0.3	4.8
CCN1/C(=C/C=C/c2oc3ccc4ccccc4c3[n+]2CC)Oc2ccc3ccccc3c21	x	99.3*	96.2	x	98.4*
CC(C)C(=O)Nc1cccc(NC(=S)NC(=O)c2ccc(Cl)cc2)c1	-1.1	83.0*	13.1	0.4	2.0
COc1ccc(N2C(=O)CC(N3CCC(O)(c4ccc(Br)cc4)CC3)C2=O)cc1 (stereo not given)	0.0	5.7	2.0	2.0	1.9
O=C(Nc1nc(-c2ccccc2)c(-c2ccccc2)o1)c1ccc(F)cc1	417.9*	96.1*	91.9	-2.5	99.1*
Cn1c(SCc2ccccc2)nc(C(F)(F)F)cc1=O	0.2	-5.7	0.3	x	11.5
CCOC(=O)c1c(NS(=O)(=O)Cc2ccccc2)sc2c1CCCC2	0.5	-19.4	2.3	0.5	12.1
CC1CN(C(C)CO)C(=O)c2cccc(NC(=O)c3cnccn3)c2OC1CN(C)C(=O)Nc1ccc2c(c1)OCO2 (stereo not given)	x	6.2	x	x	6.5
COc1ccc(C(=O)c2c(C(F)(F)F)oc3c2C(=O)c2ccccc2C3=O)cc1OC	60.4*	79.7	99.3	3.5	48.7
Cc1cccc(NS(=O)(=O)c2ccc(-c3cnc(C4CC4)o3)cc2)c1C	367.1*	-12.5	-7.4	-1.5	6.1
COC(=O)C(C)NC(=O)C=Cc1ccc(OC)cc1 (stereo not given)	x	3.0	x	x	9.3
Cc1ccc(CNC(=O)C2(C(F)(F)F)CC(=CCc3ccccc3)CCCO2)o1 (stereo not given)	x	0.2	x	x	6.4
COC(COC(N)=O)C1=C(N2CC2)C(=O)C(C)=C(N2CC2)C1=O (stereo not given)	-0.5	x	x	x	x
CC(=O)OCC(=O)[C@@]12OC3(CCCC3)OC1CC1C3CCC4=CC(=O)C=C[C@]4(C)[C@@]3(F)C(O)C[C@@]12C (stereo not given in full)	x	-10.2	x	x	0.4
CCCC(CN1CCCC1CN1C(N)=NCC1Cc1ccccc1)N1CC(Cc2ccccc2)N(CCc2ccc(Cl)c(Cl)c2)C1=N (stereo not given)	x	100.5*	x	x	100.8*
SMILES	PfHsp40 rescue	Sa ugtP lethal	Mtb betalactam	BioA inh	RN4220 kill
NC(=O)CSc1nc2c(c(=O)n1-c1ccccc1)C1(CCCCC1)Cc1ccccc1-2	0.3	89.8*	-0.2	x	-7.5
COc1cccc(N/N=C/c2cccc(Br)c2O)c1	15.9	x	14.3	-1.6	x
Nc1ccccc1O	60.3*	-4.6	96.8	0.3	9.4
Cc1cccc(N2CCc3c2nc2ccc(Br)cc2c3N)c1	1.5	99.6*	93.9	-1.0	99.0*
CCOC(=O)c1c(NC(=O)/C=C\C(=O)O)sc(C)c1-c1ccccc1	94.7*	x	-6.7	x	x
Cc1cccc(-n2c(SCC(N)=O)nc3c(c2=O)C2(CCCC2)Cc2ccccc2-3)c1	4.2	74.2	4.7	0.7	-1.4
COc1ccccc1C1CN(c2ccccc2)N=C1c1cccs1 (stereo not given)	1.2	44.2	3.5	-0.3	-15.0
CCN1C(=O)C2C(c3ccc(C)cc3)N3C(=O)N(c4ccc(OC)cc4)C(=O)[C@@]3(Cc3ccc(Cl)cc3)C2C1=O (stereo not given in full)	x	-8.4	x	x	5.5
Cc1ccc(S(=O)(=O)N2C(c3cccc(C)c3)CC=C(C(=O)O)C2c2ccccc2F)cc1 (stereo not given)	x	11.4	x	x	10.5
COc1cc(Cc2cc(N)nc(N)n2)cc(OC)c1OC	1.3	99.5*	-3.0	-0.7	98.1*
CC1c2cccc(O)c2C(=O)C2C(=O)C3(O)C(=O)C(C(N)=O)C(=O)C(N(C)C)C3C(O)C21 (stereo not given)	x	99.4*	x	x	92.8*
CC1CN(C(C)CO)C(=O)c2cccc(NS(=O)(=O)c3ccccc3)c2OC1CN(C)CC1CCCCC1 (stereo not given)	x	0.7	x	x	4.8
COc1cccc(OC)c1C(=O)OCC(=O)Nc1cccnc1Cl	57.6*	2.0	6.2	x	-0.9
O=C1NCC(c2ccccc2)N(CCc2cccc3ccccc23)C1=O (stereo not given)	x	0.2	x	x	3.7
S=c1[nH]cc(Oc2ccc(Cl)cc2Cl)c(=S)[nH]1	x	5.1	x	0.6	22.7
COc1ccc(C(=O)NN=C2CCCC2)cc1OC	-0.2	-0.1	-1.0	-0.3	2.8
S=C(NCCc1ccccc1)Nc1ccccc1Cl	0.1	1.1	-3.1	2.2	4.1
CC1CC(=O)c2c(cc3c(-c4c(O)cc(O)c5c(O)c6c(cc45)OC(C)CC6=O)c(O)cc(O)c3c2O)O1 (stereo not given)	102.0*	10.7	14.4	2.3	35.2
COc1cc([N+](=O)[O-])cc(C=NNC(=O)C(C)Nc2ccccc2C)c1O (stereo not given)	x	4.0	x	x	11.8
CCCn1c(=O)c(C(=O)NNS(=O)(=O)c2ccc(Cl)cc2)c(O)c2ccccc21	0.8	100.4*	5.5	-0.4	99.1*
CC(C)c1ccc(OCC(=O)Nc2cccc3c2CCCC3)cc1	-0.6	95.7*	-2.3	-2.9	15.2
CC=CC(=O)Nc1cccc(C2=NOC3(C2)CC(C(N)=O)N(C(=O)C=CC)C3)c1 (stereo not given)	x	-1.9	x	x	5.8
Cc1ccc(/C=C2/C(=O)c3ccc(C(=O)O)cc3C2=O)o1	45.2*	6.4	x	x	2.8
Cc1ccc(C(=O)CSc2nnc(-c3ccc4[nH]c(C)c(C)c4c3)o2)cc1C	-0.1	97.5*	10.1	-3.3	18.4

Compound activity (PubChem)
